MBNL1-CUG inh: MBNL1-poly(CUG) RNA binding inhibition | Q9NR56 | TR-FRET MBNL1-His/biotin-(CUG)12 binding, 665/545 ratio | Potency, µM (doses to about 57.5 µM), without a hit: top-dose activity change, negative = inhibition, actives largely listed as inhibitors | 280,000 compounds, 0.036% hits | AID 2675; active = well fitted inhibition curve with a large enough effect in the signal ratio, with a control signal flat, not every such curve was filed as active; inconclusive = small, poorly fitted or top-dose-only effect, or effect the other way, or a change in a side signal; inactive = no such curve, though single readings can be large or run the other way; the % refers to the signal ratio; note: potency is the fitted concentration of half-maximal effect; % is set by controls: 0 for no effect and ±100 for the full control effect
Target sequence (Q9NR56 whole entry, looked up): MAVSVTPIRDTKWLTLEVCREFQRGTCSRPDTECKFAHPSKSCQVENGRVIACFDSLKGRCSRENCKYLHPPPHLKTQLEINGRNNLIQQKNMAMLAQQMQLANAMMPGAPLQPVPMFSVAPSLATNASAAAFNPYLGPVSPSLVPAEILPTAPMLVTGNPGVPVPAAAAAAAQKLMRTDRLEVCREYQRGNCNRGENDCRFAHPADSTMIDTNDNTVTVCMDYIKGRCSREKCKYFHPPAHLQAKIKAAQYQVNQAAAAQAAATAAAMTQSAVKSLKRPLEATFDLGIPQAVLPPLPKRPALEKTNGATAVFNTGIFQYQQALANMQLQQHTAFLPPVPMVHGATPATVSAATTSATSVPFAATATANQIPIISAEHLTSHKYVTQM
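TR-FRET between His-tagged MBNL1 and biotin-(CUG)12 RNA, detected with Tb anti-His antibody (0.055 ng/ul) and streptavidin-XL665 (5 nM), 60 min at room temperature. Compounds titrated 92 nM to 58 uM; 665/545 nm ratio normalized to buffer and complex controls.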
LMNA splice mod: modulators of lamin A splicing | HeLa LMNA splicing GFP/RFP minigene ratio, 48 h | 200,000 compounds, 0.01% hits | Potency, µM (top dose mostly 46.1 µM), inactives show at the highest dose ratio change, negative = inhibition, hits mostly inhibitors; active = well fitted inhibition curve with a large enough effect in the signal ratio, with a control signal flat, not every such curve was filed as active; inconclusive = small, poorly fitted or top-dose-only effect, or effect the other way, or a change in a side signal; the % refers to the signal ratio; note: potency is the fitted concentration of half-maximal effect; % is set by controls: 0 for no effect and ±100 for the full control effect
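S3 HeLa cells stably expressing lamin A-EGFP splicing minigene plus DsRed2, 600 cells/well, 48 h compound exposure at 37C. Laser-scanning cytometry; analysed as GFP (500-530 nm)/RFP (575-640 nm) total intensity ratio; 0.5% DMSO vehicle.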
CBFb RUNX1 block: inhibitors of human CBF-beta and RUNX1 interaction | Q01196+Q13951 | AlphaScreen CBFb-His/RUNX1-biotin binding, biochemical | Potency, µM (highest dose often 59.8 µM), inactives show top-dose activity, negative = inhibition, most hits filed as inhibitors | 230,000 tested, under 10 active; note: % of control where 0% means no effect
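CBFb-His/RUNX1-biotin, 30 nM each, preincubated 20 min RT; compound 15 min RT; Ni + streptavidin beads 50 ng each, 90 min RT; AlphaScreen read.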
HttQ103 aggreg: mutant huntingtin aggregation inhibition; PC12 HttQ103-GFP aggregates, Acumen cytometry, 40 h; Potency, µM (doses to about 46.1 µM), for the others: at the highest dose activity change, negative = inhibition, most hits filed as inhibitors; 220,000 compounds, 1.1% hits; AID 1688; note: potency is the fitted concentration of half-maximal effect; % is set by controls: 0 for no effect and ±100 for the full control effect; nearly all actives have a fitted effect of over 60% in size
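Huntingtin Q103 exon 1–GFP aggregates in induced PC12 cells (100 nM tebufenozide) were quantified by cytometry from lysates, with compounds dosed in titration.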
NPSR antagonist: blocks cAMP signaling of the human neuropeptide S receptor; Q6W5P4; CHO-NPSR cells, cAMP TR-FRET, antagonist mode; Potency, µM (top dose mostly 38.3 µM), without a hit: at the top dose activity change, negative = inhibition, actives largely listed as inhibitors; 220,000 compounds, 1% hits; note: potency is the fitted concentration of half-maximal effect; % is set by controls: 0 for no effect and ±100 for the full control effect; nearly all actives have a fitted effect of over 50% in size
Target sequence (Q6W5P4 whole entry, looked up): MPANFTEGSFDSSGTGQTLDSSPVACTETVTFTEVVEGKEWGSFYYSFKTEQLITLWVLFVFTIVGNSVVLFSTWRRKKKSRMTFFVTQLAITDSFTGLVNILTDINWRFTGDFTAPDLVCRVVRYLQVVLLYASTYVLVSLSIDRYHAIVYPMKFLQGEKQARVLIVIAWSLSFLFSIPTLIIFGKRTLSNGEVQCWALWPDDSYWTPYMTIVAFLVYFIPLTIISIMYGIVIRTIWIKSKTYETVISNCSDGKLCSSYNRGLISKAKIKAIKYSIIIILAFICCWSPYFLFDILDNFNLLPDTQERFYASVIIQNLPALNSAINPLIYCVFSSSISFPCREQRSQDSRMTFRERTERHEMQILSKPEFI
HTT cytoprotect: cytoprotection in Huntington HTT-Q103 PC12 cell model; PC12 HTT-Q103 induced, cytoprotection, ATP luminescence, 40 h; Potency, µM (titrated, usually from 56.4 µM), for inactives: cytoprotection (ATP increase), most hits filed as activators; 230,000 compounds, 0.14% hits; AID 1471; note: potency is the fitted concentration of half-maximal effect; % of control where 0% means no effect; nearly all actives have a fitted effect of over 45% in size
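Huntington model: PC12 line, ecdysone-inducible HTTQ103 exon1–GFP, tebufenozide 100 nM. Test articles in a dose series. Endpoint luminescence from cellular ATP.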
* marks the source's active call; other numbers are inactive results; u = inconclusive; x = no result shown; [ ] = dose if it differs, or a comment. Only some compounds are listed: those with a hit (about 1.1% of all), similar ones and a draw of the others. Unless noted, calls come from the whole dose curve; as a rule, active = well fitted curve in the direction sought with a large enough effect; inconclusive = small, poorly fitted or top-dose-only effect, or another doubt; inactive = no such curve, though single readings can be large; an effect the other way counts as inactive or inconclusive.

SMILES	MBNL1-CUG inh	LMNA splice mod	CBFb RUNX1 block	HttQ103 aggreg	NPSR antagonist	HTT cytoprotect
COc1ccc(-c2c3c([nH]c(=S)c2C#N)CCC3)cc1	8.0%	-4.6%	-3.9%	3.4%	1µM*	3.8%[10 µM]
O=C(N/N=C1/C[C@@H](O)[C@@H](O)[C@@H]2[C@H]3C(=O)N(c4ccc(F)cc4F)C(=O)[C@@H]3CC[C@@H]12)OCc1ccccc1	x	x	-1.9%[13.1 µM]	x	x	u
CCCN1C(=O)/C(=C\C=C2/C=CN(CC)c3ccccc32)SC1=S	u	-20.0%	2.3%	-12.3%	2µM*	-25.1%[10 µM]
CCCc1cc(=O)[nH]c2nnc(SCC(=O)Nc3ccc(OC)cc3)n12	x	2.1%[46 µM]	x	x	x	x
O=C(/C=C/c1cccs1)Nc1nc(-c2ccccc2)cs1	1.3%	u	25.0%	35.5µM*	-16.7%[46.1 µM]	-20.7%[10 µM]
CN(C)CCSCCO	x	x	x	x	x	15.4%[10 µM]
COc1cccc(C2C(C(=O)Nc3ccccc3)=C(C)N=c3s/c(=C/c4ccc(OCC(=O)O)cc4)c(=O)n32)c1 (configuration not stated)	u	-5.0%	-0.1%	15.1%	-2.4%	x
Cc1cccc(/C=N/NC(=O)Cc2ccc(Cl)cc2)c1O	1.5%	x	x	x	x	x
COc1cc(/C=C/C(=O)c2ccc(Cl)s2)cc(OC)c1O	u	u	5.5%	7.7%[9.22 µM]	10µM*	22.2%
N/C(=N\OC(=O)c1ccc([N+](=O)[O-])cc1)c1cccnc1	u	-4.9%	-8.3%	11.9%	12.1%[46.1 µM]	3.4%[10 µM]
Cc1ccccc1-c1n[nH]c(=S)o1	111.9%	6.7%	4.8%	0.1%	u	0.4%
Nc1nc(SCC(=O)O)[nH]c(=O)c1N	x	x	x	x	x	-5.3%[10 µM]
CCN(CC)c1ccc(N=Cc2ccc([N+](=O)[O-])o2)cc1	u	u	u	14.1µM*	-49.6%	2.7%[10 µM]
CCCCCCCCCCCCCCCC[n+]1cccc2ccccc21	8.7%	u	4.8%	7.94µM*	u	-5.1%[10 µM]
COc1cc2c3nnc(-c4ccc(F)cc4)c-3cn(Cc3ccccc3F)c2cc1OC	41.1%	u	11.9%	7.08µM*	-16.0%	-120.9%
CCc1nn2c(=O)cc(COC(=O)c3ccc(NC(=O)c4cccs4)cc3)nc2s1	x	10.8%[46 µM]	x	x	x	x
CC(=O)/C=C/c1ccccc1O	-6.5%	u	3.8%	-2.4%	10.9%	30.4%[10 µM]
CSCC[C@H](NC(=O)[C@H](CC(C)C)N1CCC(NC(=O)[C@@H](NC(=O)[C@H](Cc2ccccc2)NC(=O)[C@H](CO)NC(=O)[C@H](CC(=O)O)NC(=O)[C@@H](N)CCCCN)C(C)C)C1=O)C(N)=O (some centres not stated)	x	x	12.5%	x	x	x
CCc1nnc(NC(=O)c2cccc(S(=O)(=O)N3CCc4ccccc43)c2)s1	7.9%	u	6.7%	20.3%	-13.5%[46.1 µM]	-1.2%[10 µM]
COc1cccc(/C=N/NC(=O)c2ccc([N+](=O)[O-])cc2Cl)c1O	u	u	u	7.08µM*	-11.7%	-78.7%[10 µM]
Cc1cc2c3c(c1)C(C)(c1ccccc1)CC(C)(C)N3C(=O)C21C(C#N)=C(N)OC2=C1C(=O)CC(C)(C)C2 (configuration not stated)	-1.7%	u	-1.0%	-7.0%[9.22 µM]	10µM*	7.7%
O=C(Oc1c(Br)cc([N+](=O)[O-])cc1Br)c1cccnc1	19.8%	u	3.6%	35.5µM*	7.4%	33.9%[10 µM]
O=c1cc(-c2ccc(O)cc2)oc2cc(O)cc(O)c12	x	u	u	x	25.1µM*	u
Cc1cccc2sc(NNC(=O)c3ccc(S(=O)(=O)N4CC(C)CC(C)C4)cc3)nc12 (configuration not stated)	78.6%	17.8µM*	6.8%[2.36 µM]	u	-1.4%	x
CCOC(=O)c1ccc(NC(=O)c2ccc(=O)n(Cc3cccc(C)c3)c2)cc1	x	2.1%[46 µM]	x	x	x	x
SMILES	MBNL1-CUG inh	LMNA splice mod	CBFb RUNX1 block	HttQ103 aggreg	NPSR antagonist	HTT cytoprotect
COc1cc2c3nnc(-c4ccccc4)c-3cn(Cc3ccccc3F)c2cc1OC	55.2%	-7.8%[46 µM]	4.8%	8.1%	10µM*	-2.3%[10 µM]
Cc1nn(S(=O)(=O)c2ccc(F)cc2)c(C)c1S(=O)(=O)N1CCCCCC1	x	13.5%[46 µM]	x	x	x	x
CCOc1cc(/C=C2/C(=O)ON=C2C)ccc1OCc1ccccc1F	-3.1%	u	-16.2%	12.3%	15.8µM*	-18.6%
COc1ccc(-c2nnc(SCc3ccccc3F)o2)cc1OC	4.6%	12.6%	u	u	-28.6%[46.1 µM]	-24.8%[10 µM]
Cc1ccc(C)c(NC(=O)c2ccccc2Sc2ccc([N+](=O)[O-])cc2Cl)c1	x	u	-7.5%	-10.5%	-52.8%	u
N#CCCCS(=O)(=O)c1nnnn1C1CCCCC1	x	x	0.5%	x	x	x
Cc1ccccc1CNC(=O)c1oc2c(c1C)-c1nn(Cc3ccc(Cl)cc3)cc1CC2	x	6.5%[46 µM]	x	x	x	x
C[C@H]1Cc2c(-c3ccccc3)nc3c(c2CO1)CN(C(=O)C1CCCCC1)CC3	x	u	5.8%[13.1 µM]	x	x	-1.5%[10 µM]
CNc1cc(-n2nc(C)cc2-c2ccccc2)ncn1	10.9%	-13.0%	-6.1%	1.6%	-7.1%[46.1 µM]	-13.4%
COc1cc(C(=O)O/N=C2\C=CC(=O)C(C)=C2)cc(OC)c1OC	u	u	1.4%	11.2µM*	-9.2%[46.1 µM]	-113.3%
O=C(Nc1cc(Cl)ccc1O)c1cc2n(n1)C(C(F)(F)F)CC(c1ccc3c(c1)OCO3)N2 (configuration not stated)	-4.9%	u	1.2%	9.8%	6.31µM*	-23.5%[10 µM]
FC(F)(F)c1cccc(-c2nc3nc(Cl)c(Cl)nc3[nH]2)c1	-2.7%	x	10.1%	u	6.31µM*	-15.7%[10 µM]
Cc1cccc(NC(=O)COC(=O)c2cc(C)oc2C)c1	-4.0%	12.3%[46 µM]	0.8%	12.6µM*	4.6%	15.0%
CC#CCN1c2ccccc2[C@]23C[C@@H](C(=O)OC)N(S(=O)(=O)c4ccc(C(F)(F)F)cc4)C2=NC(C(=O)OC)=C(C(=O)OC)[C@H]13	x	u	2.7%[13.1 µM]	x	x	-12.4%[10 µM]
Cn1c(=O)c2c(nc(Oc3ccc4ccccc4c3)n2C)n(C)c1=O	-5.4%	-5.1%	3.9%	1.41µM*	-10.2%[46.1 µM]	14.1%
